# High-throughput results from PubChem.
# Shown is part of a subset that was picked to be rich in hits.
# ER stress surv: ER stress cell death inhibition. 48,000 tested, 0.33% active. CSM14.1 thapsigargin ER stress survival, ATP luminescence. relative survival (cellular ATP), % at 15 µg/mL (by protocol). AID 1010;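 active = survival measured by cellular ATP above 50% at 15 µg/ml in the first screen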;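 note: cell death triggered by about 15 µM thapsigargin; ATP read 24 h after thapsigargin was added; plate controls were thapsigargin with DMSO for no effect and DMSO without thapsigargin for full effect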
# * hit, by the source's call.
SMILES,ER stress surv
CCn1c2ccccc2c2cc(CN3CCN(C(=O)c4ccc([N+](=O)[O-])cc4)CC3)ccc21,90.7*
COc1ccc(C(=O)Nc2ccc(C)cc2C)cc1OC,1.3
CN(C)c1ccc(/C=C(/c2ccccc2)c2nc3ccccc3[nH]2)cc1,39.5
Cn1ncc(Cl)c1C(=O)N(C(=O)c1c(Cl)cnn1C)c1ncccn1,-1.4
COc1cc2c(cc1OC)C(c1ccc([N+](=O)[O-])cc1)=NC(C)(C)C2,8.6
Cc1cccc(NC(=O)c2sc3ccccc3c2Cl)c1C,-2.5
COc1ccc(C(=O)N2CCN(Cc3cccc(Oc4ccccc4)c3)CC2)cc1OC,52.9*
Cn1cc(/C=C/c2nc3ccccc3c(=O)n2-c2ccc([N+](=O)[O-])cc2)c2ccccc21,5.5
Cc1cccc(CN2CCN(C(=O)c3ccc([N+](=O)[O-])cc3)CC2)c1,3.9
O=C(c1ccc([N+](=O)[O-])cc1)N1CCN(Cc2cccnc2)CC1,-7.5
COc1ccc(C2CC(=O)C3=C(C2)Nc2ccccc2NC3c2ccc(Cl)c(Cl)c2)cc1OC (stereo not drawn),12.2
CC(NC(=O)c1ccccc1)C12CC3CC(CC(C3)C1)C2 (stereo not drawn),0.7
COc1cc(C(=O)N2CCN(Cc3cccc(Oc4ccccc4)c3)CC2)cc(OC)c1OC,44.6
CCc1cc2c(N3CCN(Cc4ccc(Cl)cc4Cl)CC3)ncnc2s1,98.3*
COc1ccc(C(=O)N/C(=C/c2ccc(Br)cc2)c2nc3ccccc3[nH]2)cc1,6.5
COc1ccc(C2CC(=O)C3=C(C2)Nc2ccccc2NC3c2ccc(SC)cc2)cc1OC (stereo not drawn),112.2*
COc1ccc(C(=O)N2CCN(Cc3cccc(C)c3)CC2)cc1OC,1.6
CCc1cc2c(N3CCCCC3)ncnc2s1,-0.7
N#Cc1ccccc1OCC(=O)N/N=C/c1ccccc1,-0.8
CCOC(=O)c1cnn(-c2ncnc3sc(CC)cc23)c1N,9.3
COc1ccc(C2CC(=O)C3=C(C2)Nc2ccccc2NC3c2ccc([N+](=O)[O-])cc2)cc1OC (stereo not drawn),-1.9
COc1ccc(C2CC(=O)C3=C(C2)Nc2ccccc2NC3c2cc(OC)c(OC)cc2OC)cc1 (stereo not drawn),8.0
COc1cc(NC(=O)CCc2ccccc2)cc(OC)c1,4.0
O=C(c1ccncc1)N1CCN(Cc2cccc(Oc3ccccc3)c2)CC1,-1.8
CC(NC(=O)c1ccc(S(=O)(=O)N2CCCCC2)cc1)C12CC3CC(CC(C3)C1)C2 (stereo not drawn),108.4*
SMILES,ER stress surv
CCOc1ccc(/C=C/c2nc(O)c([N+](=O)[O-])c(=O)[nH]2)cc1,5.5
Cc1ccc(N(CC(=O)Nc2ccc3ccccc3c2)S(=O)(=O)c2ccc(F)cc2)cc1,4.3
CC(=O)C1=C(O)C(=O)N(CCN(C)C)C1c1ccc(Br)cc1 (stereo not drawn),6.0
COc1ccc(C2CC(=O)C3=C(C2)Nc2ccccc2NC3c2ccncc2)cc1OC (stereo not drawn),6.1
COc1cc2c(cc1OC)C(CC(=O)Nc1ccc(C)cc1C)=NC(C)(C)C2,53.0*
O=C(O)c1ccc(-c2ccc(/C=C3\SC(=S)N(c4cccc(C(F)(F)F)c4)C3=O)o2)cc1,0.5
CN(C)c1ccc(NC(=O)c2cc(Cl)ccc2Cl)cc1,3.9
COc1cccc(-n2c(/C=C/c3c(C)[nH]c4ccccc34)nc3ccccc3c2=O)c1,1.1
CCCOc1ccc(C2Nc3ccccc3NC3=C2C(=O)CC(c2ccc(OC)c(OC)c2)C3)cc1 (stereo not drawn),103.4*
COC(=O)CCC(=O)Nc1ccc(C)cc1C,1.9
COc1ccc(/C=C(/c2ccccc2)c2nc3ccccc3[nH]2)cc1,51.1*
COc1ccc(C2Nc3ccccc3NC3=C2C(=O)CC(C)(C)C3)cc1OCc1ccccc1 (stereo not drawn),7.3
O=C(c1ccc([N+](=O)[O-])cc1)N1CCN(Cc2cccc(Oc3ccccc3)c2)CC1,68.7*
COc1cccc(-n2c(/C=C/c3cn(C)c4ccccc34)nc3ccccc3c2=O)c1,76.5*
CC(=O)Nc1cc(-c2cccc(Br)c2)nn1-c1ccccc1,13.2
CCc1ccc(C2Nc3ccccc3NC3=C2C(=O)CC(c2ccc(OC)c(OC)c2)C3)cc1 (stereo not drawn),89.1*
Cc1ccc(C(=O)Nc2ccc(S(=O)(=O)N3CCCC3)cc2)cc1,0.1
CCOc1ccc(CN2CCN(C(=O)c3ccc([N+](=O)[O-])cc3)CC2)cc1,-2.2
O=C(COc1cccc(Cl)c1)N=Nc1c(O)[nH]c(=O)[nH]c1=O,4.2
COc1ccc(C2CC(=O)C3=C(C2)Nc2ccccc2NC3c2ccc(OCc3ccccc3)c(OC)c2)cc1OC (stereo not drawn),125.1*
COc1ccc2c(c1)c(=O)oc1c(C)c(OC(C)=O)ccc12,-1.4
O=C1NC(=Nc2cccc(O)c2)S/C1=C\C=C\c1ccccc1,3.6
COc1ccc(NC(=O)c2ccc(C3SCC(=O)N3Cc3ccccc3)cc2)cc1 (stereo not drawn),4.5
Cc1ccc(C(=O)Nc2cccc(NC(=O)c3ccco3)c2)cc1C,0.2
